PubChem BioAssay (EPA / NIEHS)
Inconclusive results are not listed. The source made the active and inactive calls. How the source made its calls, unless noted: active means hit-call score of the fitted dose curve at least 0.9, where 1 is the maximum; inconclusive means response in the unintended direction; inactive means score below 0.9.

Assays:
[1] = ATG_CMV_CIS: Attagene CIS-FACTORIAL HepG2 Assay for human CMV (Internal Marker) (AID 2282928; active means hit-call score of the fitted dose curve at least 0.9, where 1 is the maximum; inactive means score below 0.9;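 further: endpoint acts as a background internal control marker rather than a target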); details: HepG2 CMV promoter reporter, transcription factor profiling; actives raise or lower the signal
Procedure, shortened: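 CMV internal-marker background readout in transiently transfected HepG2 cells bearing cis-regulated reporter units. Reporter mRNA is measured 24 h after dosing by RT-PCR and capillary electrophoresis, with bidirectional fitting against DMSO.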

[2] = ATG_AP_1_CIS: Attagene CIS-FACTORIAL HepG2 Assay for human Activator Protein 1 (AP-1) (AID 2282931; active means hit-call score of the fitted dose curve at least 0.9, where 1 is the maximum; inactive means score below 0.9); details: HepG2 Attagene cis-factorial AP-1 reporter mRNA; actives raise or lower the signal
Procedure, shortened: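 Endogenous transcription-factor activity in human HepG2 liver cells is read through a cis-promoter reporter transcript, sampled 24 h after dosing. Detection uses RT-PCR with capillary electrophoresis; values come from bidirectional fitting relative to DMSO.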

[3] = ATG_ISRE_CIS: Attagene CIS-FACTORIAL HepG2 Assay for human Interferon Regulatory Factor 1 (IRF1) binding to an Interferon-Stimulated Response Element (ISRE) (AID 2282948; active means hit-call score of the fitted dose curve at least 0.9, where 1 is the maximum; inactive means score below 0.9); details: HepG2 ISRE cis-reporter (Attagene), mRNA transcription readout; actives raise or lower the signal
Procedure, shortened: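 Transiently transfected HepG2 cells carrying cis-element reporter units, dosed 24 hours. Reporter mRNA quantified by RT-PCR, fluorescent primer extension, HpaI digestion and capillary electrophoresis. Bidirectional fitting relative to DMSO.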

[4] = ATG_M_06_CIS: Attagene CIS-FACTORIAL HepG2 Assay for M06 Transcription Factor (Internal Marker) (AID 2282950; active means hit-call score of the fitted dose curve at least 0.9, where 1 is the maximum; inactive means score below 0.9); details: HepG2 Attagene CIS-FACTORIAL M06 internal marker reporter; actives raise or lower the signal
Procedure, shortened: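 Read-out is fluorescence of labelled reporter cDNA fragments resolved by capillary electrophoresis after RT-PCR. Cells: HepG2 carrying transfected cis-promoter reporter units, treated 24 h. Gain or loss of signal fitted relative to DMSO.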

[5] = target: Hepatocyte nuclear factor 6 (Homo sapiens) (UniProt Q9UBC0); assay: ATG_HNF6_CIS: Attagene CIS-FACTORIAL HepG2 Assay for human Hepatocyte Nuclear Factor 6 (HNF6) (AID 2282952; active means hit-call score of the fitted dose curve at least 0.9, where 1 is the maximum; inactive means score below 0.9); details: HepG2 Attagene cis-factorial HNF6 reporter transcription; actives raise or lower the signal
Chain of Hepatocyte nuclear factor 6 (Homo sapiens) (Q9UBC0 whole entry, looked up): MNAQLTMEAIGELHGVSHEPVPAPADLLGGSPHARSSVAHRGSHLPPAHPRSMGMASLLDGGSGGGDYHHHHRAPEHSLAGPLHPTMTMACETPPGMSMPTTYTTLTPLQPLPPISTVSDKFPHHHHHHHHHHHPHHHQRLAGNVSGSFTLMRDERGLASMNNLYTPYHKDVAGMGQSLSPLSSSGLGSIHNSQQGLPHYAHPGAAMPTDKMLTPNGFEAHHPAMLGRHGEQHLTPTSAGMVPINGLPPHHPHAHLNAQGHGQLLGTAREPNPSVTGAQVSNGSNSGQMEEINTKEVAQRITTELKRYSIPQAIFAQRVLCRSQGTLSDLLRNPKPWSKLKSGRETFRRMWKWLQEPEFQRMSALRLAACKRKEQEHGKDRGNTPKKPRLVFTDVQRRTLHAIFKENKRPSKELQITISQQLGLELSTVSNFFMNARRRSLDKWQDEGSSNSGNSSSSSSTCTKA
Procedure, shortened: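 Transiently transfected HepG2 cells expressing cis-regulated reporter transcription units were exposed to chemical for 24 h in a 24-well format. Reporter transcript abundance was determined by fluorescence capillary electrophoresis.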

[6] = ATG_TAL_CIS: Attagene CIS-FACTORIAL HepG2 Assay for human TAL Basal Promoter (AID 2282966; active means hit-call score of the fitted dose curve at least 0.9, where 1 is the maximum; inactive means score below 0.9;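 further: background control endpoint measuring basal TAL promoter reporter mRNA not a specific factor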); details: HepG2 Attagene cis-factorial TAL promoter reporter; actives raise or lower the signal
Procedure, shortened: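 In this cell-based multiplex, HepG2 liver cells bearing cis-promoter reporter constructs are dosed for 24 hours. Total RNA is reverse-transcribed and amplified, labelled fragments are sized by capillary electrophoresis, and signal changes are fitted bidirectionally versus DMSO.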

[7] = ATG_M_19_TRANS: Attagene TRANS-FACTORIAL HepG2 Assay for M19 Transcription Factor (Internal Marker) (AID 2282974); details: HepG2 Attagene TRANS-FACTORIAL M19 internal marker reporter
Procedure, shortened: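 Cells: human HepG2, transiently transfected with multiplexed reporter transcription units. Exposure: 24 h. Detection: RT-PCR of reporter mRNA with capillary electrophoresis. Analysis: gain-of-signal vs DMSO.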

[8] = target: Hepatocyte nuclear factor 4-alpha (Homo sapiens) (UniProt P41235); assay: ATG_HNF4a_TRANS: Attagene TRANS-FACTORIAL HepG2 Assay for human Hepatocyte Nuclear Factor 4 alpha (HNF4a) (AID 2282982); details: HepG2 HNF4a transactivation reporter, mRNA readout
Chain of Hepatocyte nuclear factor 4-alpha (Homo sapiens) (P41235 whole entry, looked up, the tested form may be a part): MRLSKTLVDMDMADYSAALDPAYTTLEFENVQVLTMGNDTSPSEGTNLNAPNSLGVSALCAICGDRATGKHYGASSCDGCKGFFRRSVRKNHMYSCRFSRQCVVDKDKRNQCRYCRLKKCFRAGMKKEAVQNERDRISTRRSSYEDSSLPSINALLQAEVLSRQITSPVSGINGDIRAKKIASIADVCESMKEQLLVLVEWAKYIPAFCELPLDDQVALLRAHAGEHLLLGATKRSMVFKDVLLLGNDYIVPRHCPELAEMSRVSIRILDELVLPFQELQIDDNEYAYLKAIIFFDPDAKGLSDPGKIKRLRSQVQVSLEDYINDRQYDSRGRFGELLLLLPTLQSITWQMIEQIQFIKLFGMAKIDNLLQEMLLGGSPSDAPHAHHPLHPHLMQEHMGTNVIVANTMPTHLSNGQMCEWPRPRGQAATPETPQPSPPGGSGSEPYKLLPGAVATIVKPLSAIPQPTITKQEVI
Procedure, shortened: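 Cells used were human HepG2, transiently carrying GAL4-UAS reporter units read out against exogenous NR-GAL4 chimeras. Reporter transcript levels after 24 h dosing were quantified by fluorescent RT-PCR and capillary electrophoresis.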

[9] = ATG_M_06_TRANS: Attagene TRANS-FACTORIAL HepG2 Assay for M06 Transcription Factor (Internal Marker) (AID 2282983); details: HepG2 Attagene TRANS M06 internal marker reporter
Procedure, shortened: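 After a 24 h chemical treatment of transfected HepG2, RNA underwent DNase I treatment, reverse transcription and reporter-specific PCR; labelled, HpaI-digested products were sized by capillary electrophoresis. Signal increase relative to DMSO defined activity.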

[10] = ATG_NRF2_ARE_CIS: Attagene CIS-FACTORIAL HepG2 Assay for human Nuclear Factor Erythroid 2 Related Factor 2 (NFR2) response to Antioxidant Response Elements (ARE) (AID 2282992; active means hit-call score of the fitted dose curve at least 0.9, where 1 is the maximum; inactive means score below 0.9;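 on AC50: reporter mRNA level measured by RT-PCR and capillary electrophoresis fluorescence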); details: HepG2 Attagene ARE/NRF2 reporter, transcription factor activity; actives raise or lower the signal
Procedure, shortened: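 HepG2 cells transiently transfected with multiplexed cis-element reporter constructs, 24 h after chemical dosing; reporter mRNA quantified by RT-PCR, fluorescent primer extension, HpaI digestion and capillary electrophoresis. Bidirectional fit relative to DMSO.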

[11] = TOX21_p53_BLA_p3_viability: Viability Assessment in the Tox21 HCT-116 p53 Agonism Beta-lactamase Assay, Phase 3 (AID 2283593);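 further: cells exposed to compound for 16 h before reading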
Procedure, shortened: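 HCT-116 cells (4000/well) rested 5 h at 37C, then got DMSO compounds by pin tool (217-fold dilution) for 16 h at 37C, 5% CO2. After the bla read, CellTiter-Glo was added and luminescence read at 30 min, room temperature.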

[12] = TOX21_p53_BLA_p5_viability: Viability Assessment in the Tox21 HCT-116 p53 Agonism Beta-lactamase Assay, Phase 5 (AID 2283600)
Procedure, shortened: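 Compounds, pinned from DMSO at 217-fold dilution, were left on the cells for 16 h. The viability endpoint was ATP content measured by CellTiter-Glo luminescence, where falling signal reflects cytotoxicity.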

[13] = ATG_EGR_CIS: Attagene CIS-FACTORIAL HepG2 Assay for human Early Growth Response 1 (EGR1) (AID 2282938; active means hit-call score of the fitted dose curve at least 0.9, where 1 is the maximum; inactive means score below 0.9); details: HepG2 Attagene CIS-FACTORIAL EGR reporter mRNA; actives raise or lower the signal
Procedure, shortened: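 Endogenous TF activity in HepG2 liver cells was gauged through cis-promoter reporter constructs transiently transfected. After 24 h dosing, reporter mRNA was quantified by RT-PCR and capillary electrophoresis, and curves fitted in both directions versus DMSO.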

[14] = ATG_PBREM_CIS: Attagene CIS-FACTORIAL HepG2 Assay for human Phenobarbital-responsive Enhancer Module (PBREM) (AID 2282955; active means hit-call score of the fitted dose curve at least 0.9, where 1 is the maximum; inactive means score below 0.9); details: HepG2 PBREM cis-reporter, Attagene multiplexed transcription; actives raise or lower the signal
Procedure, shortened: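 Fluorescence of labelled reporter cDNA fragments, resolved by capillary electrophoresis, gives mRNA induction in transfected HepG2 cells treated for 24 h; DMSO serves as negative control and baseline.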

[15] = target: human Peroxisome Proliferator-activated Receptor delta (PPARd), PPARD (gene 5467) (UniProt Q03181); assay: ATG_PPARd_TRANS: Attagene TRANS-FACTORIAL HepG2 Assay for human Peroxisome Proliferator-activated Receptor delta (PPARd) (AID 2283002)
Chain of human Peroxisome Proliferator-activated Receptor delta (PPARd), PPARD (gene 5467) (Q03181 whole entry, looked up, the tested form may be a part): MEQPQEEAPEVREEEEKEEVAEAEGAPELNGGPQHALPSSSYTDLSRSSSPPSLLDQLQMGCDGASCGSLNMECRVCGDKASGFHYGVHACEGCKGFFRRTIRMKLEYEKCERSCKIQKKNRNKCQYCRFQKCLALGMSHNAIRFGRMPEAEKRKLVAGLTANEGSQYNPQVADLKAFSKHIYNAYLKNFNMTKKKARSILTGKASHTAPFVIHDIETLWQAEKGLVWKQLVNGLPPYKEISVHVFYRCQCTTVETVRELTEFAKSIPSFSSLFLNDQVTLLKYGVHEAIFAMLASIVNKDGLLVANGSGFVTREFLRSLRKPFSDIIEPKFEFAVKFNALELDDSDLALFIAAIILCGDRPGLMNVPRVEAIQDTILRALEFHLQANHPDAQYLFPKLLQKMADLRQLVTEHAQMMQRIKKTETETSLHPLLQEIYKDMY
Procedure, shortened: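 Multiplexed trans-activation format: HepG2 liver cells expressing exogenous NR-Gal4 chimeras and GAL4-UAS reporters were exposed for 24 h. Reporter mRNA was detected by RT-PCR with capillary electrophoresis fluorescence; activity fitted as gain of signal relative to DMSO.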

[16] = target: Nuclear receptor subfamily 1 group I member 2 (Homo sapiens) (UniProt O75469); assay: ATG_PXR_TRANS: Attagene TRANS-FACTORIAL HepG2 Assay for human Pregnane X Receptor (PXR) (AID 2283008)
Chain of Nuclear receptor subfamily 1 group I member 2 (Homo sapiens) (O75469 whole entry, looked up, the tested form may be a part): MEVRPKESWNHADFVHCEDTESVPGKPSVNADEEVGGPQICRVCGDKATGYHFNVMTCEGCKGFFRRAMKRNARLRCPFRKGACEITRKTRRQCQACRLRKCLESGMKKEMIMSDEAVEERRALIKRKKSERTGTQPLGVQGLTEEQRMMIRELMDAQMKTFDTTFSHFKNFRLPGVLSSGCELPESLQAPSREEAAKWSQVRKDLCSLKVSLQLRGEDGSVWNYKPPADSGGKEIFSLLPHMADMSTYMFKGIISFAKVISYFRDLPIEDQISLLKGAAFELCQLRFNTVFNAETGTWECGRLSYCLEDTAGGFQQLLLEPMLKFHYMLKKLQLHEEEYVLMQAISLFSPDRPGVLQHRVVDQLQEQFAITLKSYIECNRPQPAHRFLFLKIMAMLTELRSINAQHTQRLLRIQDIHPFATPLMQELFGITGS
Procedure, shortened: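 HepG2 cells transiently transfected with GAL4-UAS reporter units and PXR-Gal4 chimera, exposed 24 h. Reporter mRNA quantified by RT-PCR, fluorescent labelling, HpaI digestion and capillary electrophoresis; gain of signal vs DMSO.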

[17] = target: Cellular tumor antigen p53 (Homo sapiens) (UniProt P04637); assay: TOX21_p53_BLA_p5_ratio: Tox21 HCT-116 p53 Agonism Beta-lactamase Assay, Ratio, Phase 5 (AID 2283599)
Chain of Cellular tumor antigen p53 (Homo sapiens) (P04637 whole entry, looked up): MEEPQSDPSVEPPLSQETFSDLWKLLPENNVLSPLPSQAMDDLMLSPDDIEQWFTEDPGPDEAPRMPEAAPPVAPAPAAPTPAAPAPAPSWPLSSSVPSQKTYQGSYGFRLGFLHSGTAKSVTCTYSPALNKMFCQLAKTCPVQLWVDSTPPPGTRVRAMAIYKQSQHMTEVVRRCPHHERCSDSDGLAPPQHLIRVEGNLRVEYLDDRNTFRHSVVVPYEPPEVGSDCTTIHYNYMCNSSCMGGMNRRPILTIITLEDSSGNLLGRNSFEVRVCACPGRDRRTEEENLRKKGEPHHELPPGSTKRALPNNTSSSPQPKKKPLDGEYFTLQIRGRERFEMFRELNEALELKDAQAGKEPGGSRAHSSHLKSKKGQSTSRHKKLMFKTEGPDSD
Procedure, shortened: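 HCT-116 cells carrying a p53-inducible beta-lactamase reporter were seeded at 4000 cells/well and dosed after 5 h with compound in DMSO (217-fold dilution). After 16 h at 37C, CCF4-AM substrate was added for 2 h, and the 460/530 nm emission ratio was scored as gain-of-signal versus DMSO.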

[18] = ACEA_ER_AUC_viability: ACEA Biosciences xCELLigence Real-Time Cell Analysis on Estrogen Receptor Agonism for Viability (AID 2283782);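 further: continuous compound exposure with impedance area under curve over 80 h; hit means loss of impedance signal meaning reduced cell growth or viability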
Procedure, shortened: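 T-47D human breast cells in phenol red-free RPMI1640 with 10% charcoal-stripped FBS were dosed with an 8-point 1:4 dilution series from 100 uM top final concentration, in duplicate. Impedance-based growth was followed for 80 h; AUC analysed versus DMSO.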

[19] = target: human Thyroid Receptor alpha (THRa1), THRA (gene 7067) (UniProt P10827); assay: ATG_THRa1_TRANS: Attagene TRANS-FACTORIAL HepG2 Assay for human Thyroid Receptor alpha (THRa1) (AID 2283014)
Chain of human Thyroid Receptor alpha (THRa1), THRA (gene 7067) (P10827 whole entry, looked up, the tested form may be a part): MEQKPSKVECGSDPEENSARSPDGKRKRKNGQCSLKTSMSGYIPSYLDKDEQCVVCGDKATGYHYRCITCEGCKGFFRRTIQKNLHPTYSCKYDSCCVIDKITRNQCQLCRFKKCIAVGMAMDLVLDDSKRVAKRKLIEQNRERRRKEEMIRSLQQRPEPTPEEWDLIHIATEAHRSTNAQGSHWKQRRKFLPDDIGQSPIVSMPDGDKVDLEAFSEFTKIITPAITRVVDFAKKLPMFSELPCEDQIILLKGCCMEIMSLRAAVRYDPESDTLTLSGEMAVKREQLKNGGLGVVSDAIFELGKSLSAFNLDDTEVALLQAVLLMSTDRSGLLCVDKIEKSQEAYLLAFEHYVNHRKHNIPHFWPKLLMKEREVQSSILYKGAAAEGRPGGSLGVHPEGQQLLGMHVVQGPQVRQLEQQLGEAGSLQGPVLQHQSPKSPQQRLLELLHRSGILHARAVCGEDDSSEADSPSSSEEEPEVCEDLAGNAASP
Procedure, shortened: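 Transient HepG2 transfection, NR-Gal4 chimera driving GAL4-UAS reporters; 24 h compound exposure; total RNA, oligo(dT) RT, PCR, fluorescent primer extension, capillary electrophoresis. Upward direction vs DMSO control.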

[20] = target: human Fibroblast Growth Factor Receptor 1 (FGFR1), FGFR1 (gene 2260) (UniProt P11362); assay: NVS_ENZ_hFGFR1: NovaScreen (NVS) Enzymatic Assay for human Fibroblast Growth Factor Receptor 1 (FGFR1) (AID 2283159);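 on AC50: hits lower the signal so potencies describe inhibitors of the kinase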
Chain of human Fibroblast Growth Factor Receptor 1 (FGFR1), FGFR1 (gene 2260) (P11362 whole entry, looked up): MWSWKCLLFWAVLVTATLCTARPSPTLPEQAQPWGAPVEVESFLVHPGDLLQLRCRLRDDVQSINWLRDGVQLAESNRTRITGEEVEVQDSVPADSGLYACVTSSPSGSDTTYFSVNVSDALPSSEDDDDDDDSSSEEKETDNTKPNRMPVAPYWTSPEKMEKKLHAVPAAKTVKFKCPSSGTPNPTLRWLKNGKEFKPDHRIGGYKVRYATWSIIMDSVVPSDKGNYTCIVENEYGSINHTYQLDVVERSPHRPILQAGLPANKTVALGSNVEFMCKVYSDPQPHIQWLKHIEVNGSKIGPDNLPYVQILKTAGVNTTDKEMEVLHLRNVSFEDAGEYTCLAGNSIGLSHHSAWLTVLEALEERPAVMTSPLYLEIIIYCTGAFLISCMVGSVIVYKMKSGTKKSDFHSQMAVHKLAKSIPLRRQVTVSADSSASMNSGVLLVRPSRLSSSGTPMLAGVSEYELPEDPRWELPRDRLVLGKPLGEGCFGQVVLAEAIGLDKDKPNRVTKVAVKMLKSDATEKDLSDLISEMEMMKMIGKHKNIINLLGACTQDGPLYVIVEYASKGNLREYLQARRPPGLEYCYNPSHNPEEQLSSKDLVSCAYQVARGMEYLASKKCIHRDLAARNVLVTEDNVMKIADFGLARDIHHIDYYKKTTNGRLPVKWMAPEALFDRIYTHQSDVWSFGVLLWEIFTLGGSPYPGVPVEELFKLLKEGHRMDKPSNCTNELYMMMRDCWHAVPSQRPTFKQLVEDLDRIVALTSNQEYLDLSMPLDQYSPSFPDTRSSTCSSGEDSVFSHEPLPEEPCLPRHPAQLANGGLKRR
Procedure, shortened: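 Cell-free recombinant kinase with fluorescent substrate, product separated by electrophoretic mobility shift; read 1 hour after dosing, loss of signal relative to DMSO. Initial screen in duplicate at 25 uM, actives followed in concentration series.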

O=[N+]([O-])O.O=[N+]([O-])O.[Cd]
AC50 [1]: 0.873 µM (active) | AC50 [2]: 5.97 µM (active) | AC50 [3]: 1.03 µM (active) | outcome [4]: inactive | outcome [5]: inactive | outcome [6]: inactive | outcome [7]: inactive | outcome [8]: inactive | outcome [9]: inactive | AC50 [10]: 4.12 µM (active) | outcome [11]: inactive | outcome [12]: inactive

CC(C)(Cl)Cl
outcome [1]: inactive | outcome [2]: inactive | outcome [13]: inactive | outcome [5]: inactive | outcome [14]: inactive | outcome [7]: inactive | outcome [10]: inactive | outcome [15]: inactive | outcome [16]: inactive | outcome [11]: inactive | outcome [17]: inactive | outcome [12]: inactive | outcome [18]: inactive

c1ccc(Nc2ccc3ccccc3c2)cc1
AC50 [2]: 115 µM (active) | outcome [13]: inactive | outcome [4]: inactive | outcome [5]: inactive | outcome [14]: inactive | outcome [6]: inactive | outcome [7]: inactive | outcome [8]: inactive | outcome [9]: inactive | AC50 [10]: 37 µM (active) | outcome [15]: inactive | AC50 [16]: 7.59 µM (active) | outcome [19]: inactive | outcome [11]: inactive | outcome [17]: inactive | outcome [12]: inactive | AC50 [18]: 87.1 µM (active)

CCCCCCCCCCCCCC[P+](CCCC)(CCCC)CCCC
AC50 [20]: 5.1 µM (active)

NC(=NCCCCCCN=C(N)/N=C(\N)Nc1ccc(Cl)cc1)/N=C(\N)Nc1ccc(Cl)cc1
AC50 [20]: 11.8 µM (active)

Cc1nc(-c2ccc3c(c2)CCN(CCC2CCC(NC(=O)/C=C/c4ccc(F)cc4)CC2)CC3)no1 (stereo unspecified)
AC50 [20]: 5.82 µM (active)

CCCCCCCCCCCCc1ccccc1S(=O)(=O)O
AC50 [20]: 9.42 µM (active)

CCCCCCCCCCCCCCCCOS(=O)(=O)O
AC50 [20]: 1.41 µM (active)

CCC(C)N(C)C(=O)c1cc2ccccc2c(-c2ccccc2Cl)n1 (stereo unspecified)
outcome [20]: inactive

Oc1ccc2c(c1)-c1ccccc1C2
AC50 [20]: 32.7 µM (active)

O=C(O)Cn1c(=O)n(Cc2ccc(Br)cc2F)c(=O)c2ccc(Cl)cc21
outcome [20]: inactive

COCCOC[C@H](CC1(C(=O)NC2CCC(C(=O)O)CC2)CCCC1)C(=O)Oc1ccc2c(c1)CCC2 (stereo partly specified)
outcome [20]: inactive

CN(C)c1ccc(N=NS(=O)(=O)O)cc1
outcome [20]: inactive

CCCCCCCCCC(=O)O
outcome [20]: inactive

Cc1cc(CCN2CCN(c3nsc4ccccc34)CC2)cc2c1NC(=O)CC2(C)C
outcome [20]: inactive

Nc1cccc2c(N)cccc12
outcome [20]: inactive

O=C(c1ccc(O)cc1O)c1ccc(O)cc1O
AC50 [20]: 25 µM (active)

CSc1ccc(Oc2ccc(S(N)(=O)=O)cc2CN(C)C)cc1C
outcome [20]: inactive

COCC(C)OCC(C)OCC(C)O (stereo unspecified)
outcome [20]: inactive

CCCCCCCCN(C)CCCCCCCC
AC50 [20]: 36.1 µM (active)

CCOc1ccc2c(c1)C(C)=CC(C)(C)N2
outcome [20]: inactive

Cc1cc(NC(=O)C(=O)O)cc(C)c1Oc1ccc(O)c2c1CCC2
outcome [20]: inactive
